Screens deposited in PubChem by several laboratories.
Measles CPE: protection of cells from measles virus; 140,000 compounds, 1.5% hits; protection (pct of control), % at 4 µM; Measles virus-infected cells, CPE protection, absorbance; in the data active = protection mostly above about 24%, no sharp cut-off; inactive = mostly below about 26%
sdo1 growth: sdo1-depleted yeast growth rescue; S. cerevisiae sdo1-depleted JHY4D growth rescue, OD600 30 h; active compounds read high; pdr5 snq2 efflux-pump mutant strain; z-score at 10 µM; 140,000 compounds, 0.21% hits;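 active = z-score above 3 at both the 24 hr and the 30 hr optical density reads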
ROMK mod: human ROMK K+ channel modulation, primary screen; P48048; Tet-inducible ROMK, thallium flux fluorescence; actives lie on both sides; B-score at 10 µM; 130,000 compounds, 2% hits; AID 1918;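 active = signal ratio slope over the read window, or its plate-corrected B-score, at least 3 SD from the plate mean, either direction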;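 note: B-score of the F/F0 ratio slope over 7 to 12 s after thallium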
Target sequence (P48048 whole entry, looked up): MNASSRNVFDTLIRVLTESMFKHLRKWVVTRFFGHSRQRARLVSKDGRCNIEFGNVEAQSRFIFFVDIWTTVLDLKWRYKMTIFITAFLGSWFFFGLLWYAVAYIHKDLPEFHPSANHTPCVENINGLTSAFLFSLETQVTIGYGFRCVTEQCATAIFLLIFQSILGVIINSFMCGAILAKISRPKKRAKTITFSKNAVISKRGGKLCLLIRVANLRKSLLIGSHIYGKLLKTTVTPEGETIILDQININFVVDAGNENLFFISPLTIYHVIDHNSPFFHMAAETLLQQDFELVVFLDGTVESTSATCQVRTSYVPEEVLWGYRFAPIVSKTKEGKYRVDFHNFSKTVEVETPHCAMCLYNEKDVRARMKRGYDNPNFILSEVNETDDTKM
INS promoter inh: TRM-6 insulin promoter activity inhibition; TRM-6 cells (human fetal islet line), insulin promoter-eGFP reporter, imaging; reporter expression induced with tamoxifen; inhibition, % at 2 µM; 130,000 compounds, 0.9% hits;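 active = inhibition above the mean plus 3 SD, with well images judged a real hit on visual review, cut at about 60% in these data, passing the limit was not always enough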
Of the large screens only hits and unclear results are named; the others gave an inactive call. Rows were chosen to be rich in hits. Some 3% of all compounds tested hit in one or more screens of this group.

Cn1c(CNS(=O)(=O)c2ccc(F)cc2)n[nH]c1=S	Measles CPE 43.2 (no result: ROMK mod)
Cc1ccc(/C=C/C(=O)N2CCN(c3ncccn3)CC2)o1	none
Cn1nccc1NC(=O)Nc1ccc(Cl)cc1	none (no result: Measles CPE, sdo1 growth, INS promoter inh)
Cc1nn(C)cc1CNC(=O)c1cc2n(n1)C(C(F)(F)F)CC(c1cccs1)N2 (configuration not stated)	Measles CPE 20 (no result: INS promoter inh)
COc1cccc(C(=O)N/N=C/C(Br)=C/c2ccccc2)c1	none (no result: ROMK mod, INS promoter inh)
Cc1ccc(C(=O)CSc2nnc(-c3ccccc3)o2)cc1	none (no result: ROMK mod)
O=C(NCCCN1CCOCC1)c1ccccc1	none
CC(=O)C1=C(O)C(=O)N(Cc2ccco2)C1c1ccccc1 (configuration not stated)	Measles CPE 33.5 (no result: ROMK mod)
CCOc1ccc(CCn2c(-c3ccco3)nc3ccccc3c2=O)cc1OCC	Measles CPE 44.3
C/C(=N\N1CCN(C)CC1)c1ccc(Cl)c(Cl)c1	none (no result: Measles CPE, sdo1 growth, INS promoter inh)
Cc1cc(C(=O)NCCCN(C)C)c2ccccc2n1	INS promoter inh 78 (no result: Measles CPE, sdo1 growth)
Cc1cccc(/C=N\NC(=O)c2sccc2-n2cccc2)c1	none (no result: ROMK mod)
CC(=O)NC1=NN(C(C)=O)C(c2ccc(F)cc2)S1 (configuration not stated)	INS promoter inh 83.3 (no result: Measles CPE, sdo1 growth)
CCOC(=O)Cc1csc(NC(=O)c2ccc(S(=O)(=O)N3CCCCC3)cc2)n1	Measles CPE 39 (no result: ROMK mod)
CCNC(=O)C(Sc1ccccc1)c1ccccc1 (configuration not stated)	Measles CPE 29.6
CCOCCCn1c(=S)[nH]c2ncccc2c1=O	INS promoter inh 100 (no result: ROMK mod)
CCCn1nnc(NC(=O)COc2ccc(C3CCCCC3)cc2)n1	INS promoter inh 100 (no result: ROMK mod)
COCCCn1c(=S)[nH]c2c(sc3ccccc32)c1=O	ROMK mod 5.3 (no result: Measles CPE, sdo1 growth)
CN(C)CCCOC(=O)COc1ccc(C(C)(C)C)cc1	Measles CPE 25.0
CNC(=O)NC(=O)COC(=O)c1ccccc1OCc1ccccc1	none (no result: Measles CPE, sdo1 growth, INS promoter inh)
Cc1cc(N2CCN(C(=O)c3ccco3)CC2)n2ncnc2n1	none (no result: ROMK mod)
COc1ccccc1Sc1nc(-c2ccccn2)ncc1OC	none (no result: Measles CPE, sdo1 growth)
CCOc1ccc2c(c1)sc(N)[n+]2Cc1cc(C)cc2cccnc12	none (no result: ROMK mod, INS promoter inh)
N#C/C(=C\c1ccc2c(c1)OCCO2)C(=O)NC1CCCCC1	none (no result: ROMK mod, INS promoter inh)
CCC1(CC)NC(=O)NC1=O	INS promoter inh 90.9 (no result: ROMK mod)
COc1ccccc1CNC(=O)COC(=O)Cn1cnc2ccccc21	none (no result: Measles CPE, sdo1 growth, INS promoter inh)
CC(Oc1ccc(Cl)cc1Cl)C(=O)NCCCN(C)C (configuration not stated)	none
O=c1c2cc(Cl)ccc2nc(-c2ccccc2)n1O	none (no result: Measles CPE, sdo1 growth, INS promoter inh)
COc1cc(C(=O)NC(=S)N(CCc2ccccc2)CCc2ccccc2)cc(OC)c1OC	ROMK mod 3.3
CC1CN(CC(O)COC(c2ccccc2)c2ccccc2)CC(C)O1 (configuration not stated)	Measles CPE 31
COC1=Cc2c(ccc3ccc(=O)oc23)OC1(C)C	none
Cc1nc(NC(=O)CSc2cc(C)c3ccccc3n2)c(Cl)cc1Cl	none (no result: ROMK mod, INS promoter inh)
O=c1cc(-c2ccc(Cl)cc2)[nH][nH]1	Measles CPE 41
CN(C)S(=O)(=O)c1cccc(C(=O)NC2CCCc3ccccc32)c1 (configuration not stated)	none
CC(C)C(=O)Nc1ccc([N+](=O)[O-])c(C(F)(F)F)c1	INS promoter inh 87 (no result: Measles CPE, sdo1 growth)
Cc1cccc(OCC(=O)N(C)CCc2ccccn2)c1	none (no result: ROMK mod)
CCCNS(=O)(=O)c1cccc(C(=O)NC2CCCc3ccccc32)c1 (configuration not stated)	Measles CPE 41
CCCCCCN=CC1=C(O)C(C(=O)OC)C(C)(C)CC1=O (configuration not stated)	INS promoter inh 93.1
CC1(C)NC(=O)N(CCCCOc2ccc(Cl)cc2)C1=O	none
Cc1n(N)c2ccccc2[n+]1CC(=O)c1ccccc1	none (no result: Measles CPE, sdo1 growth)
CCOC(=O)c1[nH]c(C)c(C(=O)c2cc(F)ccc2F)c1C	INS promoter inh 70 (no result: ROMK mod)
O=C(CSc1nnc(-c2ccncc2)o1)Oc1ccccc1	none (no result: ROMK mod)
CC1=CC(C)C2COC(c3ccc[n+](C)c3)C1C2C (configuration not stated)	Measles CPE 57.5 (no result: ROMK mod)
